Screens (PubChem)
Only some compounds are listed: those with a hit (about 3% of all), similar ones and a draw of the others.
SENP8 block-1: blocks human SENP8 cleavage of Nedd8 substrate | inhibition, % at 20 µM | Q96LD8 | hit rate 0.64% among 360,000 | AID 602440 | recombinant SENP8, Nedd8 substrate fluorescence; in the data active = inhibition mostly above about 40%, no sharp cut-off; inactive = mostly below about 27%
Target sequence (Q96LD8 whole entry, looked up): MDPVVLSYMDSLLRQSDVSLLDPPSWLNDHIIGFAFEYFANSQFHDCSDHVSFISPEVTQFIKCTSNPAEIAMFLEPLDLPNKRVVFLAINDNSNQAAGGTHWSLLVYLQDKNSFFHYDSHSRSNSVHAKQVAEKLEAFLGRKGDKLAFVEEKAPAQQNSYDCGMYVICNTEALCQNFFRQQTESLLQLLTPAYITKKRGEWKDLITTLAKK
PPC-1+TRAIL kill: PPC-1 cancer cell killing with TRAIL present; PPC-1 cells + TRAIL, ATPLite viability luminescence; cell killing (% activity), % at 4 µM or 5 µM; hit rate 0.41% among 220,000;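 active = cell killing above 50% in the first pass at 4 µM, then a duplicate retest at 5 µM averaging 50% or more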
SENP7 block: inhibitors of human SENP7 protease | Q9BQF6 | recombinant SENP7, Z-RLRGG-aminoluciferin luminescence, 40 min | inhibition, % at 5 µM | hit rate 1.5% among 330,000 | AID 434973;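 active = inhibition above about 50% at the single test dose, limit read from the data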
SENP6 inh: inhibitors of human SENP6 protease. Recombinant SENP6 catalytic domain, aminoluciferin luminescence. inhibition, % at 10 µM. hit rate 1.8% among 330,000;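 active = inhibition above about 50% at the single tested dose, limit read from the data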
Target sequence (Q9GZR1 628-1112 limits assumed): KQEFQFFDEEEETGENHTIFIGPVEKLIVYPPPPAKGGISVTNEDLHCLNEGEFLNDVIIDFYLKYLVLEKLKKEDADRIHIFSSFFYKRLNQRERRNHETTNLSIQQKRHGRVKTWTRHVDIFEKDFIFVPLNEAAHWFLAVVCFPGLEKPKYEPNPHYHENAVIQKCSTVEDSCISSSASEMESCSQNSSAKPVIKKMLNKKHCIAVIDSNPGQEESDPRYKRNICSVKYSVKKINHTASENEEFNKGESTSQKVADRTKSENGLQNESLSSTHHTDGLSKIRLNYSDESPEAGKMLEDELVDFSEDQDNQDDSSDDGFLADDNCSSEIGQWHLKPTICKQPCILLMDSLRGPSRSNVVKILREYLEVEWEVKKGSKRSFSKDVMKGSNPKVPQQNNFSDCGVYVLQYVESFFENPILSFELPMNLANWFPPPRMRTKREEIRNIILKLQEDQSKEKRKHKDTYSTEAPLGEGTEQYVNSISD
TRAIL sens C8: sensitizes caspase-8 expressing cells to TRAIL; NB7+C8 cells + TRAIL, ATPlite viability luminescence; AID 624354; hit rate 1% among 360,000; inhibition (viability loss, TRAIL sensitization), % at 10 µM;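 active = compounds causing at least 50% loss of cell viability in the single-dose screen, relative to plate controls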
SENP8 block-2: blocks the human protease SENP8; Q96LD8; purified SENP8, Z-RLRGG-aminoluciferin cleavage, luminescence; inhibition, % at 10 µM; hit rate 1.2% among 330,000; in the data active = inhibition above about 50%
PPC-1 tox: PPC-1 cell cytotoxicity; shares compounds with PPC-1+TRAIL kill; PPC-1 viability, ATPlite luminescence, overnight; cytotoxicity, % at 5 µM; hit rate 50% among 1,200; AID 1447;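 active = reconfirmed compounds whose average cytotoxicity reaches 50% or more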
Of the large screens only hits and unclear results are named; the others gave an inactive call (follow-up assays come after a bar, where shown).

Cc1ccc(NCc2ccccc2O)c(C)c1	none | PPC-1 tox inactive
O=C(COC(=O)c1ccc(O)cc1)Nc1ccc2c(c1)OCCO2	none (no result: PPC-1+TRAIL kill)
O=C1CCNc2ccc(-c3ccccc3)cc21	none
COCCn1c(C)cc(/C=C2/SC(=O)N(C(C)C(=O)OC)C2=O)c1C (centres undefined)	PPC-1+TRAIL kill 53, TRAIL sens C8 63 | PPC-1 tox inactive
COc1ccc(-c2ccc(SCC(=O)Nc3nnc(C)s3)nn2)cc1	PPC-1+TRAIL kill 50.5, TRAIL sens C8 54.9 | PPC-1 tox 50.1
O=C1NCCN1c1ccccc1	none (no result: PPC-1+TRAIL kill, SENP7 block, SENP6 inh, SENP8 block-2)
O=C(Nc1ccc(Cl)cc1)c1ccc2ncsc2c1	none (no result: PPC-1+TRAIL kill)
CC(=O)N(C)C1=C(N2CCOCC2)C(=O)c2ccccc2C1=O	TRAIL sens C8 90 | PPC-1 tox inactive
O=C(CCl)N(c1ccccc1)C1CCCCC1	TRAIL sens C8 94.9
CN(C(=O)c1cccc(COc2ccc(Cl)cc2Cl)c1)c1ccccc1	none (no result: SENP7 block, SENP6 inh, SENP8 block-2)
COc1ccc(C(=O)C=Cc2ccc(OCc3ccccc3)c(OC)c2)cc1OC	none (no result: PPC-1+TRAIL kill, SENP7 block, SENP6 inh, SENP8 block-2)
CCCn1c(NC(=O)C2CCN(S(=O)(=O)c3cccs3)CC2)nc2ccccc21	none | PPC-1 tox inactive
COc1ccc(CC2(CO)COc3ccccc3C2=O)cc1 (centres undefined)	none (no result: PPC-1+TRAIL kill)
CN(C(=S)NC(=O)c1ccc(Br)o1)c1ccccc1	none
COc1cc2[nH]c(-c3ccc(C)cc3)cc(=O)c2cc1OC	none
CC(=O)Nc1ccc(Cl)cc1C1COC(=O)C1=N (centres undefined)	none
COCCN1CCN(c2cc(-c3ccccc3)nc3cc(-c4cccc(F)c4)nn23)CC1	none | PPC-1 tox inactive
Cc1ccc(S(=O)(=O)NCc2ccccc2NS(=O)(=O)c2ccc(C)cc2)cc1	none (no result: PPC-1+TRAIL kill, SENP7 block, SENP6 inh, SENP8 block-2)
COc1ccc(N/N=C/c2c(C(=O)O)ccc3ccccc23)cc1	none | PPC-1 tox inactive
Cc1sc(=NC(=O)c2ccco2)n(C)c1-c1ccccc1	PPC-1+TRAIL kill 75.5, TRAIL sens C8 78.1 | PPC-1 tox 73.8
Clc1ccc(-n2cnnn2)cc1	none
Cc1ccc(CSc2nc3ccncc3[nH]2)cc1	PPC-1+TRAIL kill 97.0, TRAIL sens C8 93.0 | PPC-1 tox 97.3
O=C(c1ccc(CSc2nc3ccncc3[nH]2)cc1)N1CCCCCC1	PPC-1+TRAIL kill 80.8, TRAIL sens C8 81.2 | PPC-1 tox 83.4
CCCc1cc(=O)[nH]c(SCC(=O)N2CCN(c3ccc(F)cc3)CC2)n1	none | PPC-1 tox inactive
Cc1[nH]n(-c2ccccc2)c(=O)c1C(C[N+](=O)[O-])c1ccc(F)cc1 (centres undefined)	none
Cc1ccc(-c2cn3c(=O)cc(C)[nH]c3n2)cc1	PPC-1+TRAIL kill 70.8, TRAIL sens C8 71.1 | PPC-1 tox 69.3
O=C(Nc1c[nH]c(=O)[nH]c1=O)c1cccc([N+](=O)[O-])c1	none (no result: PPC-1+TRAIL kill)
CC1C(=O)NN=C1C(=O)N/N=C\C(Br)=C\c1ccccc1 (centres undefined)	PPC-1+TRAIL kill 78.4, TRAIL sens C8 73.9 | PPC-1 tox 79.0
COc1ccc(CCC(=O)N/N=C/c2ccc3c(c2)OCO3)cc1	none (no result: PPC-1+TRAIL kill)
O=C(O)c1ccccc1C(=O)N1CCN(c2ccccc2)CC1	none
O=C(Nc1ccccc1Cl)N1C2CCC1CC(O)(c1cccnc1)C2 (centres undefined)	none | PPC-1 tox inactive
Cc1ccc(C(=O)OCc2cc3ccccc3[nH]c2=O)cc1	none
CC1Cc2ccccc2N1S(=O)(=O)c1cnc(Cl)c(Br)c1 (centres undefined)	none
N#Cc1ccc(Oc2ccc(-c3nc4ccccc4nc3-c3ccccc3)cc2)cc1C#N	none
CN(N)C(=S)Nc1ccc(Cl)cc1	none
Cc1cccc2c(N=NC(=O)c3ccc(NS(=O)(=O)c4cccs4)cc3)c(O)[nH]c12	none (no result: PPC-1+TRAIL kill)
COc1ccc(OCCC(=O)NCCN2CCOCC2)cc1	none
COc1ccc(SC[C@H](Cc2ccccc2)N2CC[C@@H](C)CCC2=O)cc1	none (no result: PPC-1+TRAIL kill)
C/C(=N/NC(=O)c1ccccn1)c1ccc(O)cc1	none
Cc1ccc(C(=O)OCC(=O)NCCNC(=O)COC(=O)c2ccc(C)s2)s1	none (no result: PPC-1+TRAIL kill)
O=C(CSc1nnc(C2CC2)n1Cc1ccccc1)N1CCNC1=O	none (no result: PPC-1+TRAIL kill)
CCOc1ccc2[nH]c(S(=O)(=O)CC)nc2c1Cl	none | PPC-1 tox inactive
Cc1cc(/C=C2/SC(=S)N(c3cccc(Cl)c3)C2=O)c(C)n1-c1cccnc1	none (no result: PPC-1+TRAIL kill)
Fc1ccc(/C=N/Nc2nnnn2-c2ccccc2)cc1	none
COc1ccc(C(=O)Nc2ccccc2C(=O)N/N=C/c2ccncc2)cc1OC	PPC-1+TRAIL kill 96, TRAIL sens C8 94 | PPC-1 tox 96
COc1ccc(C(C(=O)NCC2CCCO2)N(C(=O)CNC(=O)c2cccs2)c2ccc(C)cc2)cc1OC (centres undefined)	none
Cc1ccc(S(=O)(=O)NCCc2cn3nc(C)c(C)nc3n2)cc1C	none (no result: PPC-1+TRAIL kill)
COc1ccc(OCCN2C(=O)c3ccccc3C2=O)cc1	none
CCn1cnc2c(Nc3cc(F)cc(F)c3)nc(C#N)nc21	none (no result: PPC-1+TRAIL kill)
Cc1ccc(NC(=O)c2ccc(OC(=O)c3ccco3)cc2)cc1	none | PPC-1 tox inactive
Cc1nnc(NC2=NCCC2)s1	none | PPC-1 tox inactive
O=c1[nH][nH]c2c1C(c1ccc(Cl)c(Cl)c1)OC(CCc1ccccc1)C2 (centres undefined)	none (no result: PPC-1+TRAIL kill, SENP7 block, SENP6 inh, SENP8 block-2)
O=C(/C=C/c1ccco1)Nc1ccc(-c2nc3ccccc3[nH]2)cc1	none (no result: SENP7 block, SENP6 inh, SENP8 block-2)
CCN(CC)c1ccc(NC(=O)c2ccco2)cc1	PPC-1+TRAIL kill 58, TRAIL sens C8 62 | PPC-1 tox 61
Cc1n[nH]c(=O)nc1N1CCN(c2ccccc2)CC1	none | PPC-1 tox inactive
C#CCOCCOCCOCCNc1nc(N2CCN(C(=O)CCCCCCCCCCNC(=O)[C@H](CCC(=O)O)n3cc(CCCCCN)nn3)CC2)nc(N2CCN(C(=O)CCCCCCCCCCNC(=O)[C@@H]([C@H](C)O)n3cc(C)nn3)CC2)n1	none (no result: PPC-1+TRAIL kill)
CSCCC(C(=O)Nc1c(C)cccc1C)N1CCN(C/C=C/c2ccccc2)CC1 (centres undefined)	none (no result: PPC-1+TRAIL kill, SENP7 block, SENP6 inh, SENP8 block-2)
COP(=O)(OC)c1ccc(NCc2cc(O)ccc2O)cc1	none (no result: PPC-1+TRAIL kill, SENP7 block, SENP6 inh, SENP8 block-2)
Cc1cc(C(=O)CN2C(=O)c3ccccc3S2(=O)=O)c(C)n1CC1CCCO1 (centres undefined)	PPC-1+TRAIL kill 86, TRAIL sens C8 83 | PPC-1 tox 85
O=C1C2CC=CCC2C(=O)N1c1nccs1 (centres undefined)	none (no result: PPC-1+TRAIL kill, SENP7 block, SENP6 inh, SENP8 block-2)
Cc1ccc(/C=N\Nc2nc3ccc(Cl)cc3[nH]2)o1	none | PPC-1 tox inactive
CCCCCCCCCn1c2c(c(=N)c3c1CCC3)CCCC2	none | PPC-1 tox inactive
C/C(=N\Nc1ccc(S(=O)(=O)Nc2ccc(Cl)cc2)cc1[N+](=O)[O-])c1ccc(N2CCOCC2)cc1	none
